# Assay results published in ChEMBL document CHEMBL2218924, “A broad activity screen in support of a chemogenomic map for kinase signalling research and drug discovery” (Biochem J, 2013).
# Molecular target: Death-associated protein kinase 1 (Homo sapiens) (UniProt P53355)
# Details: at 1 µM
# Chain of Death-associated protein kinase 1 (Homo sapiens) (P53355 whole entry, looked up): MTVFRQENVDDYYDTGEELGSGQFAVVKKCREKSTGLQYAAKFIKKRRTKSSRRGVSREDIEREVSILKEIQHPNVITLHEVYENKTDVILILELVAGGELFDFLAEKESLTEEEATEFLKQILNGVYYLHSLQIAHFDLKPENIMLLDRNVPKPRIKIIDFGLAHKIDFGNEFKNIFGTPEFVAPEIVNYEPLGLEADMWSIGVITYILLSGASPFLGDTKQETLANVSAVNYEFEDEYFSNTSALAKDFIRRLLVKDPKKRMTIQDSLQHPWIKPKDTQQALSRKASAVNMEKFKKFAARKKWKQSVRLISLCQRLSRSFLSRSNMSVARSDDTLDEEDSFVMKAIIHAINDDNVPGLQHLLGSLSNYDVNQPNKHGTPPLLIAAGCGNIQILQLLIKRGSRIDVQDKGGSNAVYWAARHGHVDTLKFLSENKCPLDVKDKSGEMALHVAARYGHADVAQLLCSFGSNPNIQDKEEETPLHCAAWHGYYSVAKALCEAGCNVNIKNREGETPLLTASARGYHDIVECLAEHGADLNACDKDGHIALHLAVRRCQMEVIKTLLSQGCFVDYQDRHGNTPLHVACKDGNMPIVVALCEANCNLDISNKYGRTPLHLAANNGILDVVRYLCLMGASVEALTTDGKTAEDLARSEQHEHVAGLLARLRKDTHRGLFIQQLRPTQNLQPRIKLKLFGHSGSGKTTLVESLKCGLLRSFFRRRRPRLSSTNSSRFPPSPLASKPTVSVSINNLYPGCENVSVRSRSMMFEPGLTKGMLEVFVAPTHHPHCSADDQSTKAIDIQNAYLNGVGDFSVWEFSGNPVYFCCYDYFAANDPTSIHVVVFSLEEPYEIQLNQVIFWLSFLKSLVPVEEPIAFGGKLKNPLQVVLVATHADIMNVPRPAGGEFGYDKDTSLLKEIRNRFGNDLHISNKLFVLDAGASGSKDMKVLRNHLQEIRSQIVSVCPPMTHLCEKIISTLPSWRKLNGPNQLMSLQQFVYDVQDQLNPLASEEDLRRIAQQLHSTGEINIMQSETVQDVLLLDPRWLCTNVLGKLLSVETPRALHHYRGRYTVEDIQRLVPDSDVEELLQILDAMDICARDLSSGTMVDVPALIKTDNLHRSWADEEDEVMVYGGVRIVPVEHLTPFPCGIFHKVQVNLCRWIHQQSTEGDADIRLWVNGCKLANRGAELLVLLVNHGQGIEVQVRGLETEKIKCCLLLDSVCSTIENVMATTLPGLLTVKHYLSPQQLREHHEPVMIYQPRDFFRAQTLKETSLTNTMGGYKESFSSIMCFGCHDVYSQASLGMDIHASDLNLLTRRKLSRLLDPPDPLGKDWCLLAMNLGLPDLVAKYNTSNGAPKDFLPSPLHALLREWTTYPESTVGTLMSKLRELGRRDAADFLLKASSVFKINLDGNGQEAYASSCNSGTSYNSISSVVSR
row,SMILES,residual activity
1,Nc1ncnc2[nH]nc(Nc3ccc(F)cc3)c12,102%
2,Cn1cc(/C=C2\C(=O)Nc3ccc(S(N)(=O)=O)cc32)c2ccccc21,94%
3,CC(C)n1cnc2c(NCc3ccccc3)nc(NCCCO)nc21,83%
4,O=C(Nc1cccc(Nc2cc(Nc3cccc(C(F)(F)F)c3)ncn2)c1)C1CC1,109%
5,CC#CC(=O)Nc1cc2c(Nc3ccc(F)c(Cl)c3)ncnc2cn1,88%
6,O=c1cc(N2CCNCC2)oc2c(-c3ccccc3)cccc12,96%
7,Oc1c2ccccc2c2c3c(cccc13)N=N2,91%
8,CCOc1cc2ncnc(Nc3cccc(Br)c3)c2cc1OCC,83%
9,Fc1ccc(-c2nc3n(c2-c2ccncc2)CCS3)cc1,85%
10,O=C(Nc1nc2ccccc2n1CCN1CCOCC1)c1cccc([N+](=O)[O-])c1,85%
11,N#C/C(=C(\N)Sc1ccc(N)cc1)c1ccccc1C(F)(F)F,84%
12,c1ccc(-c2n[nH]cc2-c2ccnc3ccccc23)nc1,91%
